In ChEMBL document CHEMBL1157539, “Thousands of chemical starting points for antimalarial lead identification” (Nature, 2010):

test system: Plasmodium falciparum; assay: GSK_TCMDC: Inhibition of Plasmodium falciparum 3D7 in whole red blood cells, using parasite LDH activity as an index of growth. Test compounds present at 2uM; assay type: functional

Structure (SMILES) | Inhibition
Clc1ccccc1/C=C/c1cncnc1Nc1ccc2[nH]c(Cc3ccccc3)nc2c1 | 96%
COc1ccc2c(c1)CC(C)(C)NC2CCCCCCCCC1NC(C)(C)Cc2cc(OC)ccc21.O=C(O)C(=O)O (stereo not given) | 98%
O=C(Nc1ccc2c(c1)CCC2)c1ccc(CN2CCCN(Cc3cccc(O)c3)CC2)cc1.O=C(O)C(F)(F)F | 88%
CC(C)(CNCc1ccc(C(F)(F)F)cc1)c1nc(-c2ccc(Cl)c(O)c2)c(-c2ccncc2)[nH]1.Cl | 100%
CCOc1cccc(C(=O)Nc2cccc(CN3CCCN(Cc4ccc(O)cc4)CC3)c2)c1.O=C(O)C(F)(F)F | 91%
COc1ccc2cc(CNCCCCCCNCc3ccc4cc(OC)ccc4c3)ccc2c1.CS(=O)(=O)O | 100%
O=C(/C=C/c1cccc(Br)c1)NCCCCCN1CCC(c2c[nH]c3ccccc23)CC1 | 100%
COc1cc2c(cc1OCCN1CCC(N3CCCCC3)CC1)N(C(=O)/C=C/c1ccccc1OC(F)(F)F)CC2.Cl | 100%
CN(C)CCCNCc1ccc(-c2ccc(CNCCc3ccccc3)cc2)cc1.O=C(O)C(F)(F)F | 100%
N#Cc1cccc(CNC(=O)c2cccc(Nc3ccnc4ccc(F)cc34)c2)c1.O=C(O)C(F)(F)F | 87%
Cc1ccc(Cc2c[nH]c(NCCSCc3ccc(CN(C)C)s3)nc2=O)cn1 | 95%
CCc1c(C)nc(-n2nc(C)cc2NC(=O)CC(c2ccccc2)c2ccccc2)[nH]c1=O | 97%
CCCCOP(=O)(COc1ccc(CCN(CC(O)COc2cccc3[nH]c4ccccc4c23)CC(O)COc2cccc3[nH]c4ccccc4c23)cc1)C1CCCCC1 (stereo not given) | 89%
CCCCCCN(CCCCCC)CC(O)c1c(OC)ccc2ccccc12.Cl (stereo not given) | 100%
O=C(Nc1ccc(Cl)cc1)c1ccc(CN2CCCN(Cc3cccc(Cl)c3)CC2)cc1.O=C(O)C(F)(F)F | 96%
CO/C(=C\C=C\c1cc2cc(Cl)c(Cl)cc2[nH]1)C(=O)NCC(C)(C)CN(C)C | 81%
Fc1ccc2[nH]c(-c3cccc(-c4ccc(CNCCc5ccncc5)cc4)c3)nc2c1.O=C(O)C(F)(F)F | 99%
Cc1nc(-c2ccc(-c3ccc(NC(=O)c4coc5ccc(N6CC(C)NC(C)C6)cc45)cc3)c(C)c2)no1.Cl (stereo not given) | 100%
COc1cccc(NC(=O)Nc2ccc(C)c(-c3ccc(C(=O)Nc4ccncc4)cc3)c2)c1 | 99%
CCn1c(-c2nonc2N)nc2c(-c3cccc(NC(=O)Nc4ccc(Cl)cc4)c3)ncc(OCCCN)c21.O=C(O)C(F)(F)F | 96%

Structure (SMILES) | Inhibition
NC1CCCN(Cc2cccc(-c3ccc(-c4nc5ccccc5[nH]4)cc3)c2)C1.O=C(O)C(F)(F)F (stereo not given) | 100%
O=C(/C=C/c1ccc(C(F)(F)F)cc1)NCCCCCN1CCCN(C(=O)Nc2ccc(Cl)c(Cl)c2)CC1 | 100%
COc1ccc(-c2cccc(NC(=O)c3cccc(Cl)c3)c2)cc1CN1CCCN(C)CC1.O=C(O)C(F)(F)F | 100%
CN1CCN(c2ccc3nccc(CCN4CCC(NCc5ccc6c(n5)NC(=O)CO6)CC4)c3n2)CC1.Cl | 97%
NC1CCN(c2nc(NCCc3ccc(O)cc3)nc(NCc3ccccc3-c3ccccc3)n2)CC1.O=C(O)C(F)(F)F | 99%
O=C(Nc1ccc(Cl)cc1)c1ccc(CN2CCCN(Cc3cccc(F)c3)CC2)cc1.O=C(O)C(F)(F)F | 91%
O=c1ccc(-c2nc3cc(Cl)c(Cl)cc3n2Cc2ccc(Cl)cc2Cl)c[nH]1 | 88%
O=C(COc1cnc2ccccc2n1)Nc1ccccc1Sc1ccc(Cl)cc1 | 100%
CCC1CCCCN1S(=O)(=O)c1ccc(OC)c(N2CCN(C(=O)C(Cl)(Cl)Cl)CC2)c1 (stereo not given) | 89%
COc1cc(OC)c2c(C)cc(NCCCN3CCOCC3)nc2c1 | 99%
O=C(Nc1ccccc1)Nc1cccc(-c2cccc(-c3nc4cc(F)ccc4[nH]3)c2)c1 | 99%
Cc1noc(C)c1-c1cccc(CNCc2ccc(-c3cccc(-c4nc5cc(F)ccc5[nH]4)c3)cc2)c1.O=C(O)C(F)(F)F | 100%
O=C(NCCCN1CCCC1=O)c1cnc(N2CCC(Oc3ccccc3)CC2)c(Cl)c1 | 97%
CCOc1cc(C)ccc1C1CCN(CCCCNC(=O)c2ccc(-c3ccc(C(F)(F)F)cn3)cc2)CC1.Cl | 99%
CC(C)(C)c1ccc(O)c(CNC2CCCCC2)c1.Cl | 100%
Cl.O=C(C=Cc1ccc(F)cc1)NC1CCC(CCN2CCc3ccc(-c4cnccn4)cc3CC2)CC1 (stereo not given) | 99%
CC(C)CCN1CCC(Oc2ccc(NC(=O)c3cccs3)cc2Cl)CC1.O=C(O)C(F)(F)F | 97%
COc1cc(C(=O)NCCCN2CCN(c3cccc(Cl)c3)CC2)ccc1-c1nc2cc(Cl)c(F)cc2[nH]1 | 100%
O=C(NCCc1ccc(O)cc1)n1c2ccccc2c2ccccc21 | 83%
Cc1c(Cl)ccc2c(C(=O)Nc3ccncc3)cc(-c3cccnc3)nc12 | 99%
